Shiga toxin inh = Shiga toxin inhibition. Vero cells, Shiga toxin protein synthesis inhibition reporter. inhibition, % at 38.7 µM. 9.2% of 290,000 active. AID 2315; in the data active means inhibition mostly above about 28%, no sharp cut-off; inactive means mostly below about 43%; further: 0% is about no effect
AmpC no deterg = inhibitors of E. coli AmpC beta-lactamase without detergent; Potency, µM (series often up to 57.1 µM), for inactives: at the highest dose activity change, negative = inhibition, most hits filed as inhibitors; P00811; AmpC nitrocefin hydrolysis, absorbance 480 nm, 0.0001% Triton; 0.52% of 330,000 active;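 further: potency means the concentration at half of the fitted maximal effect; plate controls were no compound for no effect and no enzyme for full effect; nearly all actives have a fitted effect of over 20% in size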
Target sequence (P00811 whole entry, looked up): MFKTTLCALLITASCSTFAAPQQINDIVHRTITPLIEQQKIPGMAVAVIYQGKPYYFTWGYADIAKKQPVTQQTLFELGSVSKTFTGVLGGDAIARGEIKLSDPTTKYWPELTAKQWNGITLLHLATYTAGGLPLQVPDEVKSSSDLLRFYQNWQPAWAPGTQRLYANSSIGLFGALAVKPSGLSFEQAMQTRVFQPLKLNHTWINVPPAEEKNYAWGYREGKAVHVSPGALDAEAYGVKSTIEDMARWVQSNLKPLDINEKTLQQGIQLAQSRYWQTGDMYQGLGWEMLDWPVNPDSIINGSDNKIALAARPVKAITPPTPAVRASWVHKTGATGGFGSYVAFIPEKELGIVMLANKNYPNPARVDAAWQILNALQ
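20 mM phosphate pH 7.0 + 0.01% (detergent screen) or 0.0001% Triton X-100; 5.3 nM AmpC reagent; cpd preinc 15 min RT; nitrocefin (800 uM stock) to start; A480 q20 s × 4 min; Activity was normalised to no-enzyme and no-compound control wells.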
AmpC detergent = inhibitors of E. coli AmpC beta-lactamase with detergent; Potency, µM (titrated, usually from 114 µM), for inactives: top-dose activity change, negative = inhibition, actives largely listed as inhibitors; P00811; 0.041% of 370,000 active; AmpC hydrolysis of nitrocefin, absorbance 480 nm, 0.01% Triton;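 further: potency means the concentration at half of the fitted maximal effect; 0% = no-compound wells and -100% = no-enzyme wells; nearly all actives have a fitted effect of over 25% in size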
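20 mM phosphate pH 7.0 + 0.01% (detergent screen) or 0.0001% Triton X-100; 5.3 nM AmpC reagent; cpd preinc 15 min RT; nitrocefin (800 uM stock) to start; A480 q20 s × 4 min; Activity was normalised to no-enzyme and no-compound control wells.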
CHX counter = affects cycloheximide protein synthesis inhibition readout, counter-screen | cell reporter, cycloheximide protein synthesis inhibition counterscreen | max response, % | 12% of 300,000 active; in the data active means max response mostly above about 13%, no sharp cut-off; inactive means mostly below about 14%; further: read at 38.3 µM for the half of the compounds with a filed dose; 0% is about no effect
SARS PLP yeast = SARS-CoV PLP inhibition in yeast; S. cerevisiae expressing SARS-CoV PLpro, growth rescue; Potency, µM (titrated, usually from 32.9 µM), without a hit: at the top dose activity, positive = growth rescue, hits mostly activators; 0.19% of 330,000 active; calls by dose curve; further: potency means the concentration at half of the fitted maximal effect; 0% is about no effect; nearly all actives have a fitted effect of over 55% in size
AMA1-RON2 inh = disrupts binding of P. falciparum AMA1 to RON2 | AlphaScreen AMA1-biotinylated RON2 peptide binding | Potency, µM (highest dose often 58.2 µM), for the others: top-dose activity change, negative = inhibition, usual class: inhibitors | 0.2% of 360,000 active;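 further: potency means the concentration at half of the fitted maximal effect; 0% = vehicle wells and -100% = peptide control; nearly all actives have a fitted effect of over 45% in size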
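AMA1 (3D7) with his tag at 25 nM final met compounds first, then biotinylated RON2 peptide at 25 nM; detection used donor plus acceptor beads, 10 µg/mL apiece, read by AlphaScreen after 30 min at room temperature.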
* hit, by the source's call; [ ] = remark or other dose. The entries come from a sample that favours hits as a whole. Unless noted, the call rests on the fitted dose curve; in most records, active means well fitted curve in the direction sought with a large enough effect; inconclusive means small, poorly fitted or top-dose-only effect, or another doubt; inactive means no such curve, though single readings can be large; an effect the other way counts as inactive or inconclusive.

What do the screens show for `Cc1ccc(-n2c(C)cc(/C=N/Nc3ccc([N+](=O)[O-])cn3)c2C)cc1`?
Shiga toxin inh: 58.9*; AmpC no deterg: -40.5%; AmpC detergent: 0.6%; CHX counter: 39.3*; SARS PLP yeast: -4.1%; AMA1-RON2 inh: 19.0%

Results for CCOC(=O)Cc1csc(NC(=O)Cc2ccc(Cl)cc2)n1 ?
Shiga toxin inh: -7.6; AmpC no deterg: -31.5%; AmpC detergent: 8.4%; CHX counter: -0.8; SARS PLP yeast: -1.3%; AMA1-RON2 inh: 4.3%

Results for S=C(Nc1ccccc1)N1N=CCC1c1ccccc1 (stereo not drawn) ?
Shiga toxin inh: 77.6*; AmpC no deterg: -26.9%; AmpC detergent: 2.6%; CHX counter: 25.9*; SARS PLP yeast: -8.4%; AMA1-RON2 inh: 59.6%

How did CCOc1cccc(CNCc2cccnc2)c1OCc1ccccc1 do in these assays?
Shiga toxin inh: 22.0; AmpC no deterg: 18.8%; AmpC detergent: -2.2%; CHX counter: -2.2; SARS PLP yeast: 0.2%; AMA1-RON2 inh: 19.8%

What do the screens show for `Cc1ccc(SCC(=O)N2N=CCC2c2ccccc2)cc1` (stereo not drawn)?
Shiga toxin inh: 67.3; AmpC no deterg: -6.2%[2.29 µM]; AmpC detergent: 1.8%; CHX counter: 23.8*; SARS PLP yeast: -2.8%; AMA1-RON2 inh: 4.3%

How did CN(C)Cc1c(O)ccc2[nH]cnc12 do in these assays?
Shiga toxin inh: -11.3; AmpC no deterg: -16.4%; AmpC detergent: 4.0%; CHX counter: -1.9; SARS PLP yeast: 0.5%; AMA1-RON2 inh: 7.7%

Results for CCOc1cc(/C=C2/C(=O)ON=C2C)ccc1O ?
Shiga toxin inh: -3.7; AmpC no deterg: -9.0%; AmpC detergent: -1.6%; CHX counter: -4.0; SARS PLP yeast: 1.5%; AMA1-RON2 inh: -19.4%

What do the screens show for `CC(=O)N1CCN(c2ccccc2NC(=O)COc2ccccc2C)CC1`?
Shiga toxin inh: -0.6; AmpC no deterg: 86.6%; AmpC detergent: 0.2%; CHX counter: -1.0; SARS PLP yeast: 0.3%; AMA1-RON2 inh: -3.4%

Results for COC(=O)c1ccc(/C=C/C(=O)c2ccc(OC)c(OC)c2)cc1 ?
Shiga toxin inh: 22.1; AmpC no deterg: 104.5%; AmpC detergent: -0.3%; CHX counter: 13.1; SARS PLP yeast: -17.5%; AMA1-RON2 inh: -9.0%

How did Cc1noc(C(=O)Nc2ccc3c(c2)OCO3)c1Cl do in these assays?
Shiga toxin inh: 78.7*; AmpC no deterg: -22.4%; AmpC detergent: -1.4%; CHX counter: 36.8*; SARS PLP yeast: -24.1%; AMA1-RON2 inh: -4.9%

How did O=C(c1cc(-c2cccc(Cl)c2)on1)N1CCN(c2ccc(F)cc2)CC1 do in these assays?
Shiga toxin inh: -18.9; AmpC no deterg: -6.3%; AmpC detergent: -13.5%; CHX counter: -2.9; SARS PLP yeast: 0.5%; AMA1-RON2 inh: 6.5%

What do the screens show for `O=C(Nc1nc(-c2ccc(-c3ccccc3)cc2)cs1)c1cc([N+](=O)[O-])ccc1N1CCOCC1`?
Shiga toxin inh: 30.2; AmpC no deterg: -8.2%; AmpC detergent: 0.2%; CHX counter: -4.0; SARS PLP yeast: 0.5%; AMA1-RON2 inh: -1.1%

How did O=C(Nc1c(C(=O)N2CCN(c3ccccn3)CC2)oc2ccccc12)c1ccc([N+](=O)[O-])cc1 do in these assays?
Shiga toxin inh: -13.4; AmpC no deterg: -19.8%; AmpC detergent: 5.8%; CHX counter: 12.8; SARS PLP yeast: -1.2%; AMA1-RON2 inh: -12.9%

What do the screens show for `O=C(COc1ccc(Br)cc1Cl)c1ccc[nH]1`?
Shiga toxin inh: 68.6*; AmpC no deterg: -44.1%; AmpC detergent: -1.7%; CHX counter: 38.3*; SARS PLP yeast: -5.5%; AMA1-RON2 inh: 2.9%

Results for COC(=O)Cc1csc(Nc2ccc(F)c(Cl)c2)n1 ?
Shiga toxin inh: 30.5; AmpC no deterg: -28.5%; AmpC detergent: -1.4%; CHX counter: 20.7*; SARS PLP yeast: -32.6%; AMA1-RON2 inh: -7.2%

Results for CSc1ccc(-c2cccc([N+](=O)[O-])c2)nn1 ?
Shiga toxin inh: 79.4*; AmpC no deterg: -10.9%; AmpC detergent: -0.9%; CHX counter: 27.4*; SARS PLP yeast: -4.4%; AMA1-RON2 inh: -19.5%

Assay outcomes: PubChem BioAssay, National Center for Advancing Translational Sciences (NCATS)
